The full list was thinned out, with hits kept by preference.
TDP-43 tox inh = TDP-43 toxicity inhibition in yeast. yeast TDP-43 toxicity rescue, BacTiter-Glo growth, 24 h. Potency, µM (titrated, usually from 46.1 µM), usual class: activators. 45,000 compounds, 0.45% hits; active means well fitted activation curve with a large enough effect; further: 0% is about no effect; nearly all actives have a fitted effect of over 55% in size
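TDP-43-expressing yeast, pregrown in raffinose, seeded at OD600 0.02 in galactose medium with compound for 24 hr at 30 deg C. Growth read by BacTiter-Glo luminescence, so rescue of toxicity appears as activation.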
* marks the source's active call; other numbers are inactive results; i = inactive. Potency means the concentration at half of the fitted maximal effect.

SMILES	TDP-43 tox inh
COc1cc(/C=N/NC(=O)CN2CCCCC2)ccc1OCc1ccccc1	i
Cc1ccc(-c2noc(CN(C(=O)c3ccc4c(c3)OCO4)C(C)C)n2)cc1	i
CCCSc1ncc(Cl)c(C(=O)Nc2ccc(S(=O)(=O)N3CCCCC3C)cc2)n1 (centres undefined)	i
Cc1ccc2c(c1)/C(=C/c1ccccc1)C(=O)N2	22µM*
Cn1cc(/C=N/NC(N)=S)c2ccccc21	i
Cc1c(/C=N\NC(=O)C2COc3ccccc3O2)c2ccccc2n1C (centres undefined)	i
COc1ccc(-n2c(-c3ccc(Cl)cc3Cl)n[nH]c2=S)c(OC)c1	i
COc1ccc(NC(=O)Cn2c(=O)n(CCCCCC(=O)NCc3ccc4c(c3)OCO4)c(=O)c3sccc32)cc1Cl	i
O=c1[nH]cnc2scc(-c3ccc(Br)cc3)c12	i
COc1ccccc1/C=C/c1nc(C#N)c(NCc2ccccc2)o1	i
O=C(Nc1cccc(S(=O)(=O)Nc2ccc(Cl)cc2)c1)c1cc2c(s1)CCCC2	i
CC(C)CNC(=O)c1cccc2c(-c3cccnc3)coc12	i
CC1CCN(C(=O)c2ccc3c(c2)N(Cc2ccccc2)C(=O)c2ccccc2S3(=O)=O)CC1	i
CCC(C)c1ccc(O)c(NC(=S)NC(=O)c2cccnc2)c1 (centres undefined)	10µM*
O=C(Cn1cc(C(=O)c2cccs2)c2ccccc21)Nc1ccc(Br)cc1	i
CN(C)c1nc(Oc2ccc(/C=N/O)cc2)nc(N(C)C)n1	11µM*
CN(CC1COc2ccccc2O1)C(=O)CSc1nncs1 (centres undefined)	i
CCN(Cc1ccccc1)C(=O)Cn1c(=O)oc2cc(S(=O)(=O)N3CCCCCC3)ccc21	i
CCCOc1cccc(C(=O)N(Cc2sccc2C)C2CCS(=O)(=O)C2)c1 (centres undefined)	i
COc1cc(-c2nc3nc[nH]n3c2Nc2ccc(C(C)C)cc2)ccc1O	i
CCN(CC)C(=O)Cn1nnc(-c2ccc(S(C)(=O)=O)cc2)n1	i
C=CCn1c(-c2ccccc2OC)n[nH]c1=S	i
COc1ccc(NC(=O)c2cccc3c(-c4cccnc4)coc23)cc1	10µM*
CCOC(=O)c1c(NC(C)=O)c2c3c(sc2n1Cc1ccc(Cl)cc1)CCCC3	i
CC(C)Oc1ccc(/C=N/NC(N)=S)cc1	13µM*
SMILES	TDP-43 tox inh
CCOc1ccccc1NC(=O)Cc1csc(COc2cccc(C)c2)n1	i
Clc1nc2ccccc2nc1-c1ccccc1	i
Cn1nc(C2CC2)cc1NC(=O)C1(C)CCN1C(=O)CC(c1ccccc1)c1ccccc1 (centres undefined)	i
CCc1cccc(NC(=O)CNS(=O)(=O)c2ccc3nc(C)sc3c2)c1	i
Clc1cccc(COn2c(-c3ccc(Cl)cc3Cl)nc3ncccc32)c1	25µM*
CC1Cc2ccccc2N1C(=O)COC(=O)c1c2c(nc3ccccc13)CCCCC2 (centres undefined)	14µM*
CC(C)CCN1C(=O)c2ccccc2CC1(C)C(=O)NC1CCC(C)CC1 (centres undefined)	i
O=C(Cc1ccccc1)NNC(=S)NC(=O)c1cccnc1	i
O=C(CN1CCN(Cc2ccccc2)CC1)NCc1ccccc1Cl	i
NC(=O)C1(N2CCCCC2)CCN(C(=O)Nc2ccc(Cl)c(Cl)c2)CC1	i
CCCc1nnc2c(N(C)S(=O)(=O)c3ccc(C)cc3)nc3ccccc3n12	i
O=C(COC(=O)CSc1ccc2ccccc2c1Br)NC1CC1	22µM*
CC1CCCN(CC(=O)NNC(=O)COc2ccc(Br)cc2)C1 (centres undefined)	i
Cc1ccc(CN(C)c2ccc(S(=O)(=O)N3CCCC3)cn2)cc1	i
Cc1ccccc1-c1nc(NC(=O)CSc2ncnc3sc4c(c23)CCCC4)ns1	i
Cc1cccc(OCc2ccc(-c3nc(C#N)c(NCCN(C)C)o3)o2)c1	i
CCCCOC(=O)/C=C/c1ccc(OC(=O)OC)c(OC(=O)OC)c1	i
Oc1ccc(N2CCN(c3ccnc4cc(Cl)ccc34)CC2)cc1	i
O=C(Nc1ccc(F)c(Cl)c1)N1CCN(C(=O)c2nsc3ccccc23)CC1	i
COc1ccc(-c2noc(CN(C(=O)C(C)Oc3ccc(C)cc3)C(C)C)n2)cc1 (centres undefined)	20µM*
COc1cccc(C(=O)N(Cc2ccc(N(C)C)cc2)Cc2ccco2)c1	i
CCN(CC)S(=O)(=O)c1ccc2c(c1)N(CC(=O)Nc1cccc(C#N)c1)C(=O)CO2	i
COc1cc(/C=C/C(=O)O)ccc1OCc1ccc([N+](=O)[O-])cc1	i
CC(=O)CSc1ncnc2scc(-c3ccc(F)cc3)c12	i
COc1ccccc1C(=O)Nc1cccc(NC(=O)c2ccccc2C)c1	14µM*
O=C(NC(=S)Nc1ccccc1)c1ccc(-c2ccccc2)cc1	i
CCOc1ccccc1NC(=O)N1CCC2(CC1)Oc1ccccc1C(=O)N2Cc1ccccc1F	i
O=C(O)c1ccc(NC(=S)NC(=O)c2ccc(-c3ccccc3)cc2)cc1	13µM*
COc1cc(/C=C/C(=O)O)ccc1OS(=O)(=O)c1ccc(C)cc1	i
